According to PMC11062922 (Nature Chemical Biology, 2023):
Like-named read-outs stand apart in the source and are kept apart here.

How the values were obtained:
Parameters in all cases: species or system human, MV4-11 + K-562 + COLO205 + SK-N-BE2 + OVCAR-8
ADCK1 = conditions: read-out: apparent Kd; compound concentrations: 100 nM and 1000 nM (sheet 'Samples'), CATDS: 3.00594248157054E-2; n = 1
ADRBK1 = conditions: read-out: apparent Kd; compound concentrations: 100 nM and 1000 nM (sheet 'Samples'), CATDS: 2.4838233603700199E-2; n = 1
AKT1 = conditions: read-out: apparent Kd; compound concentrations: 100 nM and 1000 nM (sheet 'Samples'), CATDS: 2.84891592844819E-2; n = 1
AKT2 = conditions: read-out: apparent Kd; compound concentrations: 100 nM and 1000 nM (sheet 'Samples'), CATDS: 2.9280872528565802E-2; n = 1
CDK16 = conditions: read-out: apparent Kd; compound concentrations: 100 nM and 1000 nM (sheet 'Samples'), CATDS: 6.3577465529015803E-2; n = 1
CDK17 = conditions: read-out: apparent Kd; compound concentrations: 100 nM and 1000 nM (sheet 'Samples'), CATDS: 3.37360280865171E-2; n = 1
CDK1 = conditions: read-out: apparent Kd; compound concentrations: 100 nM and 1000 nM (sheet 'Samples'), CATDS: 2.7245131481605699E-2; n = 1
CDK2 = conditions: read-out: apparent Kd; compound concentrations: 100 nM and 1000 nM (sheet 'Samples'), CATDS: 4.36970242470427E-2; n = 1
CDK6 = conditions: read-out: apparent Kd; compound concentrations: 100 nM and 1000 nM (sheet 'Samples'), CATDS: 3.4671115454836803E-2; n = 1
CDK9 = conditions: read-out: apparent Kd, n = 1
CDKL5 = conditions: read-out: apparent Kd; compound concentrations: 100 nM and 1000 nM (sheet 'Samples'), CATDS: 8.0435969039111696E-2; n = 1
CLK1 = conditions: read-out: apparent Kd; compound concentrations: 100 nM and 1000 nM (sheet 'Samples'), CATDS: 3.0051387692213001E-2; n = 1
CLK2 = conditions: read-out: apparent Kd; compound concentrations: 100 nM and 1000 nM (sheet 'Samples'), CATDS: 4.01054923107644E-2; n = 1
CLK4 = conditions: read-out: apparent Kd; compound concentrations: 100 nM and 1000 nM (sheet 'Samples'), CATDS: 3.8689764998843801E-2; n = 1
DYRK1A = conditions: read-out: apparent Kd; compound concentrations: 100 nM and 1000 nM (sheet 'Samples'), CATDS: 7.8363262326560101E-2; n = 1
GSK3A = conditions: read-out: apparent Kd, n = 1
GSK3B = conditions: read-out: apparent Kd, n = 1
ICK = conditions: read-out: apparent Kd, n = 1
MAP2K1 = conditions: read-out: apparent Kd; compound concentrations: 100 nM and 1000 nM (sheet 'Samples'), CATDS: 2.5511986591555801E-2; n = 1
MAP2K2 = conditions: read-out: apparent Kd; compound concentrations: 100 nM and 1000 nM (sheet 'Samples'), CATDS: 2.5311950645342699E-2; n = 1
MAPK7 = conditions: read-out: apparent Kd; compound concentrations: 100 nM and 1000 nM (sheet 'Samples'), CATDS: 2.4862770710026599E-2; n = 1
NQO1 = conditions: read-out: apparent Kd; compound concentrations: 100 nM and 1000 nM (sheet 'Samples'), CATDS: 3.3718961414702597E-2; n = 1
PIM1 = conditions: read-out: apparent Kd; compound concentrations: 100 nM and 1000 nM (sheet 'Samples'), CATDS: 3.8297140879790803E-2; n = 1
PIM2 = conditions: read-out: apparent Kd, n = 1
PRKACG = conditions: read-out: apparent Kd; compound concentrations: 100 nM and 1000 nM (sheet 'Samples'), CATDS: 4.2614442075595102E-2; n = 1
PYGL = conditions: read-out: apparent Kd; compound concentrations: 100 nM and 1000 nM (sheet 'Samples'), CATDS: 2.55419672432197E-2; n = 1
RIOK2 = conditions: read-out: apparent Kd; compound concentrations: 100 nM and 1000 nM (sheet 'Samples'), CATDS: 2.90661770930771E-2; n = 1
ACVR2B = conditions: read-out: apparent Kd, compound concentrations: 100 nM and 1000 nM (sheet 'Samples'), n = 1
DCTPP1 = conditions: read-out: apparent Kd; compound concentrations: 100 nM and 1000 nM (sheet 'Samples'), CATDS: 0.10861575043791701; n = 1
EGFR = conditions: read-out: apparent Kd; compound concentrations: 100 nM and 1000 nM (sheet 'Samples'), CATDS: 0.49201381458362498; n = 1
EPHA5 = conditions: read-out: apparent Kd; compound concentrations: 100 nM and 1000 nM (sheet 'Samples'), CATDS: 0.108805216819128; n = 1
EPHB4 = conditions: read-out: apparent Kd; compound concentrations: 100 nM and 1000 nM (sheet 'Samples'), CATDS: 0.19010178021007501; n = 1
PRKD1 = conditions: read-out: apparent Kd; compound concentrations: 100 nM and 1000 nM (sheet 'Samples'), CATDS: 0.12094331971113; n = 1
RET = conditions: read-out: apparent Kd; compound concentrations: 100 nM and 1000 nM (sheet 'Samples'), CATDS: 0.16960231572365; n = 1
ACVR1 = conditions: read-out: apparent Kd; compound concentrations:100 nM and 1000 nM (sheet 'Samples'); n = 1
CSNK2A1;CSNK2A3 = conditions: read-out: apparent Kd; compound concentrations:100 nM and 1000 nM (sheet 'Samples'); n = 1
CSNK2A2 = conditions: read-out: apparent Kd; compound concentrations:100 nM and 1000 nM (sheet 'Samples'); n = 1
ERBB3 = conditions: read-out: apparent Kd; compound concentrations:100 nM and 1000 nM (sheet 'Samples'); n = 1
FLT3 = conditions: read-out: apparent Kd; compound concentrations:100 nM and 1000 nM (sheet 'Samples'); n = 1
NLK = conditions: read-out: apparent Kd; compound concentrations:100 nM and 1000 nM (sheet 'Samples'); n = 1
TAOK1 = conditions: read-out: apparent Kd; compound concentrations:100 nM and 1000 nM (sheet 'Samples'); n = 1
TNIK = conditions: read-out: apparent Kd; compound concentrations:100 nM and 1000 nM (sheet 'Samples'); n = 1
PIP4K2C = conditions: read-out: apparent Kd; compound concentrations: 100 nM and 1000 nM (sheet 'Samples'), CATDS: 0.38663089306687698; n = 1
[1] = compound concentrations:100 nM and 1000 nM (sheet 'Samples')

O=C(Nc1n[nH]c2nnc(-c3cccnc3)cc12)C1CC1.O=C(O)C(F)(F)F [SB-675259-M]
potency estimated from few doses (ADCK1): 1030 nM
potency estimated from few doses (ADRBK1): 2130 nM
potency estimated from few doses (AKT1): 1240 nM
potency estimated from few doses (AKT2): 1130 nM
potency estimated from few doses (CDK16): 151 nM
potency estimated from few doses (CDK17): 726 nM
potency estimated from few doses (CDK1): 1460 nM
potency estimated from few doses (CDK2): 366 nM
potency estimated from few doses (CDK6): 671 nM
potency estimated from few doses (CDK9; compound concentrations: 100 nM and 1000 nM (sheet 'Samples'), CATDS: 2.7346087342078398E-2): 1440 nM
potency estimated from few doses (CDKL5): 87 nM
potency estimated from few doses (CLK1): 1030 nM
potency estimated from few doses (CLK2): 454 nM
potency estimated from few doses (CLK4): 498 nM
potency estimated from few doses (DYRK1A): 92.6 nM
potency estimated from few doses (GSK3A; compound concentrations: 100 nM and 1000 nM (sheet 'Samples'), CATDS: 0.62281927903821299): 0.113 nM
potency estimated from few doses (GSK3B; compound concentrations: 100 nM and 1000 nM (sheet 'Samples'), CATDS: 0.401572679379325): 0.279 nM
potency estimated from few doses (ICK; compound concentrations: 100 nM and 1000 nM (sheet 'Samples'), CATDS: 0.15504301579156199): 14.7 nM
potency estimated from few doses (MAP2K1): 1890 nM
potency estimated from few doses (MAP2K2): 1960 nM
potency estimated from few doses (MAPK7): 2120 nM
potency estimated from few doses (NQO1): 727 nM
potency estimated from few doses (PIM1): 512 nM
potency estimated from few doses (PIM2; compound concentrations: 100 nM and 1000 nM (sheet 'Samples'), CATDS: 4.1089094062549299E-2): 426 nM
potency estimated from few doses (PRKACG): 389 nM
potency estimated from few doses (PYGL): 1880 nM
potency estimated from few doses (RIOK2): 1160 nM

COc1cc2ncnc(Nc3cccc(Cl)c3F)c2cc1O[C@H]1CC[C@@]2(CC1)NCCNC2=O [BI00113608]
potency estimated from few doses (ACVR2B; CATDS: 0.10934684571165): 1660 nM
potency estimated from few doses (DCTPP1): 1700 nM
potency estimated from few doses (EGFR): 85.3 nM
potency estimated from few doses (EPHA5): 1690 nM
potency estimated from few doses (EPHB4): 421 nM
potency estimated from few doses (PRKD1): 1220 nM
potency estimated from few doses (RET): 534 nM

O=C(Nc1n[nH]c2nc(-c3ccc(O)cc3)ccc12)C1CC1 [SB-710363]
potency estimated from few doses (ACVR1): 1210 nM
potency estimated from few doses (CDK9; [1]): 2300 nM
potency estimated from few doses (CSNK2A1;CSNK2A3): 2320 nM
potency estimated from few doses (CSNK2A2): 1270 nM
potency estimated from few doses (ERBB3): 1710 nM
potency estimated from few doses (FLT3): 1530 nM
potency estimated from few doses (GSK3A; [1]): 61.7 nM
potency estimated from few doses (GSK3B; [1]): 147 nM
potency estimated from few doses (ICK; [1]): 1130 nM
potency estimated from few doses (NLK): 1440 nM
potency estimated from few doses (PIM2; [1]): 1330 nM
potency estimated from few doses (TAOK1): 1130 nM
potency estimated from few doses (TNIK): 1630 nM

Cl.NC(=O)c1cccc(Nc2nccc(Nc3cccc(F)c3)n2)c1 [GW759710A]
potency estimated from few doses (ACVR2B; CATDS: 0.70743681093709798): 450 nM
potency estimated from few doses (PIP4K2C): 1730 nM
